Assay [1] in a line: Cell Viability - HUV-EC-C (AID 542).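 Further: cells exposed to compound for 40 hours; nearly all actives have a fitted effect of over 35% in size.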 Further: potency means the concentration at half of the fitted maximal effect. On activity change, negative = cytotoxicity: on the % scale 0 is the no-effect control and ±100 the full control effect. The gist of the method: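 CellTiter-Glo luminescence measured ATP loss in HUV-EC-C cells (1000/well) after 40 hr compound exposure at 37 °C, in complete culture medium. Concentration-response data were Hill-fitted to give AC50.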
The nature of assay [2]: Cell Viability - H-4-II-E (AID 543).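 Further: cells exposed to compound for 40 hours; nearly all actives have a fitted effect of over 35% in size.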 Further: potency means the concentration at half of the fitted maximal effect. A digest of the protocol:
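CellTiter-Glo luminescence (intracellular ATP) measured after 40 h compound exposure at 37 °C in H-4-II-E rat hepatoma cells seeded at 1500/well. Values are AC50s fitted with the standard Hill equation.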

Assay [3] in a line: Cell Viability - SH-SY5Y (AID 544).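 Further: cells exposed to compound for 40 hours; nearly all actives have a fitted effect of over 55% in size.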 As to conditions: SH-SY5Y neuroblastoma cell viability; viability change, negative = cytotoxic: at 92.2 µM (top of the series). A digest of the protocol: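 Cytotoxicity measured via ATP-dependent luciferase luminescence (CellTiter-Glo) following 40 h, 37 °C exposure of 1500 SH-SY5Y cells per well. Concentration-response data were fitted with the standard Hill equation to give AC50.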

Assay [4] can be described thus: Cell Viability - Mesenchymal (AID 546).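 Further: cells exposed to compound for 40 hours before reading.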 Further: potency means the concentration at half of the fitted maximal effect. The following applies: mesenchymal cells viability, qHTS; activity change, negative = cytotoxicity: at 91.7 µM (top of the series). The gist of the method: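 Human renal mesenchymal cells (glomerulus-derived), 1000 cells/well, 5 hr 37 °C pre-incubation; compound 40 hr, 37 °C; CellTiter-Glo, 20 min RT; luminescence; AC50 via Hill equation.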

Assay [5] can be described thus: Cellular Toxicity (caspase-3) HepG2 (AID 654).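 Further: cells exposed to compound for 16 hours before reading; 0% = DMSO alone and 100% = caspase signal from 100 µM tamoxifen.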 The gist of the method: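 Caspase 3/7 activation is measured as a luminescence increase (aminoluciferin substrate) after 16 h compound exposure of human hepatocarcinoma HepG2 cells. AC50 values are Hill fits, scaled between DMSO baseline and 100 uM tamoxifen stimulation.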
The nature of assay [6]: Cellular Toxicity (caspase-3) Jurkat (AID 655).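 Further: cells exposed to compound for 16 h at 37 °C before reading.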 As to conditions: Jurkat caspase-3 activation, luminescence; caspase-3 activation: at 92.2 µM (top of the series), DMSO = 0%, tamoxifen = 100%. The gist of the method: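 Jurkat cells (5000/well) in complete medium exposed 16 h at 37 C; caspase-3/7 activity read by Caspase-Glo luminescence after 20 min at room temperature. Normalized to DMSO and 100 uM tamoxifen; AC50 from Hill fits.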

Assay [7] in a line: Cellular Toxicity (caspase-3) HUV-EC-C (AID 656). A digest of the protocol: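 HUV-EC-C cells (1000/well) in complete medium, compound-treated 16 h at 37 °C; caspase-3/7 activity read by Caspase-Glo 3/7 luminescence. Normalized to DMSO (basal) and 100 uM tamoxifen (100%); AC50 from Hill-equation concentration-response fits.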
The nature of assay [8]: Cellular Toxicity (caspase-3) BJ (AID 658).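 Further: 0% = DMSO basal and 100% = 10 µM staurosporine.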 The following applies: Potency: caspase-3 activation. A digest of the protocol:
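qHTS, BJ fibroblasts, 1000 cells/well; 5 hr preincubation, 16 hr compound, 37 °C; Caspase-Glo 3/7 reagent, 1 hr RT; luminescence. DMSO = 0%, 10 uM staurosporine = 100%. Hill-equation AC50.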

Assay [9] can be described thus: Cellular Toxicity (caspase-3) MRC-5 (AID 659).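 Further: 0% = DMSO basal and 100% = 10 µM staurosporine.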 A digest of the protocol:
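MRC-5 fibroblasts, 1500/well; 16 h cpd, 37 °C; Caspase-Glo 3/7, 1 h RT; lumi read. Norm: DMSO = 0%, 10 uM staurosporine = 100%. Hill-fit AC50 from qHTS conc-response.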

Assay [10] can be described thus: Cellular Toxicity (caspase-3) SK-N-SH (AID 661).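 Further: 0% = DMSO basal and 100% = 10 µM staurosporine.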 The gist of the method: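 Caspase 3/7 activation was read by luminogenic substrate cleavage after 16 hour treatment of SK-N-SH cells. Signal was scaled between DMSO and 10 uM staurosporine, and concentration-response data were fitted with the Hill equation for AC50.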
Assay [11] can be described thus: Cellular Toxicity (caspase-3) H-4-II-E (AID 663).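 Further: cells exposed to compound for 16 hr before readout.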 The following applies: Potency: caspase-3 activation. A digest of the protocol:
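H-4-II-E rat hepatoma, 1500 cells/well, 5 hr settle at 37 °C; compound 16 hr, 37 °C, complete medium; Caspase-Glo 3/7, 20 min RT; luminescence. DMSO = 0%, 100 uM tamoxifen = 100%; Hill-equation AC50.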

Assay [12] can be described thus: Cellular Toxicity (caspase-3) Hek293 (AID 664).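 Further: cells exposed to compound for 16 h at 37 °C before readout.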 As to conditions: HEK293 caspase-3 activation, DMSO = 0%, 100 µM tamoxifen = 100%; at 92.2 µM (top of the series). A digest of the protocol:
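Concentration-response qHTS: caspase 3/7 activation measured by luminescent aminoluciferin substrate cleavage after 16 h compound exposure of Hek 293 cells. AC50 from Hill equation, with DMSO as basal and 100 uM tamoxifen as 100%.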

In assay [13] the target is Bile acid receptor (Homo sapiens) (UniProt Q96RI1). As to the kind of experiment: qHTS assay for small molecule antagonists of farnesoid X receptor signaling (AID 588526; calls by dose curve; further: on the % scale 0 is the no-effect control and ±100 the full control effect). The gist of the method: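 Antagonist mode: titrated compounds tested against chenodeoxycholic acid stimulation (normalized to 50 uM CDCA and DMSO) in GeneBLAzer HEK293T cells for 16 h. Beta-lactamase read by CCF4 fluorescence; IC50 from Hill fits.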

Assay [14] deals with Peroxisome proliferator-activated receptor gamma (Homo sapiens) (UniProt P37231). Kind of assay: qHTS assay for small molecule agonists of peroxisome proliferator-activated receptor gamma signaling (AID 588536; active means well fitted curve in the direction sought with a large enough effect in the signal ratio, with a control signal flat, not every such curve was filed as active; the % refers to the signal ratio;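 further: 0% = DMSO basal wells and 100% = rosiglitazone at 2 µM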). The gist of the method: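 Cells were plated and held 6–6.5 h at 37 C, then compounds were added as a titration series. After a further 16 h, CCF4 dye was loaded for 2 h at room temperature and emission at 460/530 nm recorded.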

Assay [15] can be described thus: qHTS assay for small molecule agonists of the antioxidant response element (ARE) signaling pathway (AID 651741; active means well fitted activation curve with a large enough effect in the signal ratio; the % refers to the signal ratio; further: potency means the concentration at half of the fitted maximal effect; on activation: % of control where 0% means no effect). The gist of the method: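 Stably integrated ARE-beta-lactamase reporter HepG2 cells; 16 h compound incubation, 37 C; LiveBLAzer FRET substrate 2 h at room temperature; fluorescence intensity.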
A short description of assay [16]: qHTS assay for small molecule activators of the p53 signaling pathway (AID 651743; active means well fitted activation curve with a large enough effect in the signal ratio, not every such curve was filed as active; the % refers to the signal ratio; further: % of control where 0% means no effect). As to conditions: HCT-116 p53RE-bla, beta-lactamase FRET ratio, 16 h; activation: hits give high values. A digest of the protocol:
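Following 16 hours of compound exposure at 37 C, HCT-116 cells bearing the p53RE-bla reporter were loaded with LiveBLAzer B/G FRET substrate for 2 hours at room temperature and fluorescence intensity was recorded.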

Assay [17] in a line: qHTS assay for small molecule disruptors of the mitochondrial membrane potential - 1 hr assay (AID 651754; calls by dose curve; further: nearly all actives have a fitted effect of over 35% in size; further: potency means the concentration at half of the fitted maximal effect). The gist of the method:
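Mitochondrial potential in living HepG2 cells after 1 hr compound treatment at 37C was read with Mito-MPS dye added for a further 30 min. Red aggregate and green monomer fluorescence were measured; loss of potential leaves dye as cytoplasmic monomers.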

Assay [18] is described as follows: qHTS assay for small molecule disruptors of the mitochondrial membrane potential - 5 hr assay (AID 651755; calls by dose curve; further: nearly all actives have a fitted effect of over 40% in size; further: potency means the concentration at half of the fitted maximal effect). A digest of the protocol:
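Read-out: ratiometric Mito-MPS fluorescence, green monomer (ex 490/em 535) vs red mitochondrial aggregate (ex 540/em 590). HepG2 cells treated 5 hr at 37C before 30 min dye loading.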

Assay [19] is described as follows: qHTS assay for environmental chemicals that activate the Aryl hydrocarbon Receptor (AhR) signaling pathway (AID 651777). Further: % of control where 0% means no effect; nearly all actives have a fitted effect of over 15% in size. As to conditions: 1A2-DRE human hepatoma cells, luciferase, 24 h; activation: hits give high values. The gist of the method: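 Human hepatoma 1A2-DRE cells stably carrying a DRE/CYP1A2 promoter–luciferase reporter, 1,200 cells/well, exposed to compound 24 hr at 37 C. Luciferase read by One-Glo luminescence after 30 min at room temperature; increased signal marks AhR activation.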

The target in assay [20] is Peroxisome proliferator-activated receptor alpha (Homo sapiens) (UniProt Q07869). As to the kind of experiment: qHTS assay for small molecule agonists of the peroxisome proliferator-activated receptor alpha (PPARalpha) signaling pathway (AID 651778). Further: % of control where 0% means no effect. The following applies: PathHunter PPARalpha complementation, chemiluminescence, 6 h; max response: hits give high values. A digest of the protocol: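 Enzyme-fragment complementation assay in which ligand-bound PPARalpha translocates and forms an active enzyme that generates chemiluminescence. Cells were plated overnight, exposed to compound for 6 hr at 37 C, and then given detection reagent for 60 min at room temperature.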

Where “and” joins values, the source holds several entries; their conditions need not be identical. Equal entries are not always repeated. Inconclusive results are not listed. Calls of active or inactive are those of the source. Unless noted, the call rests on the fitted dose curve; in most records, active means well fitted curve in the direction sought with a large enough effect; inconclusive means small, poorly fitted or top-dose-only effect, or another doubt; inactive means no such curve, though single readings can be large; an effect the other way counts as inactive or inconclusive.

Chain of Peroxisome proliferator-activated receptor gamma (Homo sapiens) (P37231 whole entry, looked up): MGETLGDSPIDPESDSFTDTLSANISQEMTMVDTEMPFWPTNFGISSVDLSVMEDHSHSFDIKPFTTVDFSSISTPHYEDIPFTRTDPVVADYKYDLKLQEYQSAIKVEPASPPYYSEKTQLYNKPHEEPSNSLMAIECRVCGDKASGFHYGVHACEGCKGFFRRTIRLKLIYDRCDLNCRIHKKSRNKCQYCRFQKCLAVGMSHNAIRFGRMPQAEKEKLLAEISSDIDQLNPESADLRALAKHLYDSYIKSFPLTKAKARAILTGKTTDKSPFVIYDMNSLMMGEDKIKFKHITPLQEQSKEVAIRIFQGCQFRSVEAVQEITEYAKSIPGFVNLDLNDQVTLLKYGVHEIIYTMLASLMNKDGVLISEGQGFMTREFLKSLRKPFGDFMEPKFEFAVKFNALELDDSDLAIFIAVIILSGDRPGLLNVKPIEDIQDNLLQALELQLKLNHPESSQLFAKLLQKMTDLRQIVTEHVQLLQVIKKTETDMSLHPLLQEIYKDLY
Chain of Bile acid receptor (Homo sapiens) (Q96RI1 whole entry, looked up): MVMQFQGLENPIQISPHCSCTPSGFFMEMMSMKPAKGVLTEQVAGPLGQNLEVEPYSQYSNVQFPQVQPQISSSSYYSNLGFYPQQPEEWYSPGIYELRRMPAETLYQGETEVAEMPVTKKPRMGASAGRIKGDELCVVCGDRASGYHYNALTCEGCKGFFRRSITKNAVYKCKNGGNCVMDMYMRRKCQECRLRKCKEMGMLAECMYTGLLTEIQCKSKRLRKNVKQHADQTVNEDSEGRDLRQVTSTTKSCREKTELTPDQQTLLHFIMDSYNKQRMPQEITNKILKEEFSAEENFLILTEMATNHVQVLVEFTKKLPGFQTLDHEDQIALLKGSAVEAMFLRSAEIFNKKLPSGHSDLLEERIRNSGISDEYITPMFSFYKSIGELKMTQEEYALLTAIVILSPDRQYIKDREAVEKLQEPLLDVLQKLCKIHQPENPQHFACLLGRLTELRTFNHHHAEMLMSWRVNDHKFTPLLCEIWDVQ
Chain of Peroxisome proliferator-activated receptor alpha (Homo sapiens) (Q07869 whole entry, looked up, the tested form may be a part): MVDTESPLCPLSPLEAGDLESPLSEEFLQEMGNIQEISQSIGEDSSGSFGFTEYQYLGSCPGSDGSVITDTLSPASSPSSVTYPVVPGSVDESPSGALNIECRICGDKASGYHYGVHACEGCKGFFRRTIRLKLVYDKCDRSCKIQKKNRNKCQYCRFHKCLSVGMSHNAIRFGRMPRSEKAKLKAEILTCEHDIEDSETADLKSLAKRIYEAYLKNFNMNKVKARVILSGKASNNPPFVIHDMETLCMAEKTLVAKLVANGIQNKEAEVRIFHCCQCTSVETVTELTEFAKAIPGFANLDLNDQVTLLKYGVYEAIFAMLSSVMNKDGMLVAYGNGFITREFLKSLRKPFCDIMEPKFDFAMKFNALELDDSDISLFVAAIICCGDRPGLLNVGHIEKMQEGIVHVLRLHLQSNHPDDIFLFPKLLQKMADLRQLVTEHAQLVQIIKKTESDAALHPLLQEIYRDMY

Regarding `CC(CCC(=O)O)(c1ccc(O)cc1)c1ccc(O)cc1`, the Potency entry in assay [1], in assay [2], in [3], in assay [4], in assay [5] and in [6] was “inactive” each time. Further, the Potency entry in assay [7], in assay [8], in assay [11], in [13], in [15] and in assay [17] was “inactive” throughout. The Potency result in assay [18] was “inactive”. For the same compound, the call in assay [9], in assay [10] and in assay [14] was inactive. Moreover, in assay [12], the caspase-3 activation was 1.18% (inactive). Also, the activation was -5.03% (inactive) and -5.24% (inactive) in [16]; 2.27% (inactive) and -1.21% (inactive) in assay [19]. In addition, the max response in [20] was -9.77% (inactive) and -1.13% (inactive).

As for `N=C1C=CC(=C(c2ccc(N)cc2)c2ccc(N)cc2)C=C1`, the Potency is 20 µM (active) in assay [1]; 31.6 µM (active) in assay [2]; 7.94 µM (active) in assay [4]; 42.2 µM (active) in assay [15]; 1.33 µM (active) in assay [17]; 0.531 µM (active) in assay [18]. Also, the viability change, negative = cytotoxic in assay [3] is -99.9% (active). The Potency result in assay [5], in [6], in assay [7], in assay [8], in assay [11] and in assay [13] was “inactive” each time. Further, the compound was called inactive in assay [9], in [10] and in [14]. For the same compound, the caspase-3 activation in [12] is -1.95% (inactive). Besides, the activation in assay [16] is 11.1% (inactive); in assay [19] it was 3.01% (inactive). In assay [20], the max response was -9.83% (inactive).

For the origin of these results see PubChem BioAssay (NCATS).
